Values joined by “and” are separate entries in the source; they are usually repeats but may differ in a detail not shown here. Equal values may be shown once. Screen size: about 5,500 compounds; about 2,000 (36%) were called active. Inconclusive results (about 18%) are left out. Cut-off read from the data, not from the text of the source: active = normalized growth mostly below about 0.91 (no sharp cut-off); inconclusive = no clear call, values can overlap the other calls; inactive = mostly above about 0.92. Some of the results follow. More than one record can exist for a structure, and the calls need not agree.
Experiment: chemical genetic growth profiling, strain panel (AID 1159580);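 note: tested at 20 µM; growth read once vehicle control cultures reached saturation at 30 °C; 1 = growth at the plate median or of vehicle wells; lower values mean less growth of the strain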
Details: S. cerevisiae deletion strains, growth OD

Measured: normalized growth

CN1C2CCC1CC(OC(c1ccccc1)c1ccccc1)C2 (stereo not given)
0.802 (active) and 1.01 (inactive): locus YGR078C, strain PAC10, stronger effect = lower value
inactive: locus YAL021C, strain ccr4, stronger effect = lower value 0.963 | locus YAL026C, strain drs2, stronger effect = lower value 0.975 | locus YAL030W, strain snc1, stronger effect = lower value 0.985 | locus YAL040C, strain CLN3, stronger effect = lower value 0.98 | locus YBL061C, strain skt5, stronger effect = lower value 0.989 | locus YBR009C, strain hhf1, stronger effect = lower value 0.968 | locus YBR021W, strain FUR4, stronger effect = lower value 1.02 | locus YBR023C, strain chs3, stronger effect = lower value 0.994 | locus YBR171W, strain sec66, stronger effect = lower value 0.977 | locus YBR229C, strain ROT2, stronger effect = lower value 0.989 | locus YBR231C, strain swc5, stronger effect = lower value 0.998 | locus YBR279W, strain paf1, stronger effect = lower value 0.967 | locus YCL011C, strain gbp2, stronger effect = lower value 0.982 | locus YCL016C, strain dcc1, stronger effect = lower value 0.969 | locus YCL029C, strain bik1, stronger effect = lower value 0.98 | locus YCL069W, strain vba3, stronger effect = lower value 0.989 | locus YCR088W, strain abp1, stronger effect = lower value 0.998 | locus YDL005C, strain med2, stronger effect = lower value 0.977 | locus YDL035C, strain GPR1, stronger effect = lower value 0.894 | locus YDL040C, strain nat1, stronger effect = lower value 0.992 | locus YDL101C, strain DUN1, stronger effect = lower value 0.914 | locus YDL134C, strain PPH21, stronger effect = lower value 0.924 | locus YDL185W, strain tfp1, stronger effect = lower value 0.969 | locus YDL192W, strain arf1, stronger effect = lower value 0.986 | locus YDR001C, strain nth1, stronger effect = lower value 0.989 | locus YDR069C, strain doa4, stronger effect = lower value 0.981 | locus YDR101C, strain arx1, stronger effect = lower value 1 | locus YDR137W, strain rgp1, stronger effect = lower value 1.01 | locus YDR150W, strain NUM1, stronger effect = lower value 1.01 | locus YDR159W, strain sac3, stronger effect = lower value 0.976 | locus YDR195W, strain ref2 0.975 | locus YDR297W, strain sur2, stronger effect = lower value 0.981 | locus YDR318W, strain mcm21, stronger effect = lower value 0.982 | locus YDR334W, strain swr1, stronger effect = lower value 0.999 | locus YDR335W, strain msn5, stronger effect = lower value 0.986 | locus YDR363W, strain ESC2, stronger effect = lower value 1 | locus YDR388W, stronger effect = lower value 0.972 | locus YDR392W, strain spt3, stronger effect = lower value 0.87 | locus YDR502C, strain sam2, stronger effect = lower value 0.964 | locus YEL003W, strain gim4, stronger effect = lower value 0.983 | locus YEL037C, strain rad23, stronger effect = lower value 0.977 | locus YEL061C, strain CIN8 (second series), stronger effect = lower value 0.988 | locus YEL061C, strain CIN8, stronger effect = lower value 0.983 | locus YER002W, strain NOP16, stronger effect = lower value 0.989 | locus YER015W, strain faa2, stronger effect = lower value 0.99 | locus YER016W, strain bim1, stronger effect = lower value 0.949 | locus YER110C, stronger effect = lower value 0.974 | locus YER111C, strain swi4, stronger effect = lower value 1 | locus YER155C, strain BEM2 (second series), stronger effect = lower value 0.985 | locus YER167W, strain BCK2, stronger effect = lower value 0.939 | locus YFR010W, strain ubp6, stronger effect = lower value 0.973 | locus YGL078C, strain dbp3, stronger effect = lower value 0.98 | locus YGL086W, strain mad1, stronger effect = lower value 0.951 | locus YGL167C, strain pmr1, stronger effect = lower value 0.996 | locus YGL173C, strain kem1, stronger effect = lower value 0.982 | locus YGL227W, strain vid30, stronger effect = lower value 1 | locus YGL240W, strain doc1, stronger effect = lower value 1.02 | locus YGL253W, strain hxk2, stronger effect = lower value 0.999 | locus YGR135W, strain pre9, stronger effect = lower value 0.936 | locus YGR252W, strain gcn5, stronger effect = lower value 0.895 | locus YHR013C, strain ard1, stronger effect = lower value 0.924 | locus YHR027C, strain rpn1, stronger effect = lower value 0.985 | locus YHR079C, strain IRE1 (second series), stronger effect = lower value 0.977 | locus YHR094C, strain hxt1, stronger effect = lower value 0.977 | locus YHR142W, strain chs7, stronger effect = lower value 0.968 | locus YHR200W, strain rpn10, stronger effect = lower value 0.981 | locus YIL066C, strain RNR3, stronger effect = lower value 0.952 | locus YIL073C, strain SPO22, stronger effect = lower value 0.804 | locus YIL125W, strain kgd1, stronger effect = lower value 0.982 | locus YIR030C, strain dcg1, stronger effect = lower value 0.986 | locus YJL092W, strain hpr5, stronger effect = lower value 0.99 | locus YJL095W, strain BCK1 (second series), stronger effect = lower value 0.987 | locus YJL115W, strain asf1, stronger effect = lower value 0.98 | locus YJL129C, strain trk1, stronger effect = lower value 0.975 | locus YJL134W, strain LCB3, stronger effect = lower value 0.997 | locus YJL154C, strain vps35, stronger effect = lower value 0.975 | locus YJL164C, strain tpk1, stronger effect = lower value 0.979 | locus YJL166W, strain qcr8, stronger effect = lower value 1.01 | locus YJL168C, strain set2, stronger effect = lower value 0.985 | locus YJL187C, strain SWE1 (second series), stronger effect = lower value 0.888 | locus YJL187C, strain SWE1, stronger effect = lower value 0.989
active: locus YDL074C, strain BRE1, stronger effect = lower value 0.665 | locus YDR162C, strain NBP2, stronger effect = lower value 0.778 | locus YER155C, strain BEM2, stronger effect = lower value 0.805 | locus YGL248W, strain PDE1, stronger effect = lower value 0.842 | locus YHR030C, strain SLT2, stronger effect = lower value 0.839 | locus YHR129C, strain ARP1, stronger effect = lower value 0.87 | locus YJL095W, strain BCK1, stronger effect = lower value 0.723
0.825 (active) and 1.01 (inactive): locus YAL013W, strain DEP1, stronger effect = lower value
